Compound activity as filed in PubChem.
Most compounds without a hit are left out; they make up all but 1.3% or so of the library.
Phagocyt inh: inhibitors of macrophage phagocytosis, primary screen, imaging, J774A.1 cells, IgG beads; J774A.1 macrophage IgG-bead phagocytosis; inhibition, % at 5 µM; 110,000 tested, 0.07% active; AID 1029, 2008;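 active = inhibition above the mean of the plate negative controls plus 5 SD, cut at about 13% in these data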;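 note: phagocytic index as fraction of beads internalized from green versus red external bead signal; plate controls were DMSO negative control for no effect and cytochalasin-D positive control for full effect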
S1P2 antag: human S1P2 receptor antagonists, primary screen, cell-based; Sphingosine 1-phosphate receptor 2 (Homo sapiens), O95136; inhibition, % at 5 µM; cell-based S1P2 antagonist assay, inhibition at 5 uM; 97,000 tested, 0.21% active; in the data active = inhibition above about 45%;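 note: CRE beta-lactamase reporter cells expressing human S1P2 stimulated with S1P; 0% = agonist at EC80 alone and 100% = agonist plus reference antagonist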
S1P2 agonist: S1P2 receptor agonists, primary screen, cell-based | Sphingosine 1-phosphate receptor 2 (Homo sapiens), O95136 | 97,000 tested, 0.46% active | S1P2-expressing cell line, agonist reporter read-out | activation, % at 4.5 µM | AID 729, 2007; in the data active = activation above about 16%;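 note: 0% = vehicle low control and 100% = maximal reference agonist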
GALR2 antag: GALR2 antagonists in receptor-expressing cells, primary screen. Galanin receptor type 2 (Homo sapiens), O43603. antagonist mode. inhibition, % at 4 µM. 140,000 tested, 0.39% active. AID 828, 2007; in the data active = inhibition above about 27%;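 note: cells stimulated with galanin 1-16 at roughly its EC80; 0% = agonist challenge control and 100% = basal control without agonist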
Target sequence (O43603 whole entry, looked up): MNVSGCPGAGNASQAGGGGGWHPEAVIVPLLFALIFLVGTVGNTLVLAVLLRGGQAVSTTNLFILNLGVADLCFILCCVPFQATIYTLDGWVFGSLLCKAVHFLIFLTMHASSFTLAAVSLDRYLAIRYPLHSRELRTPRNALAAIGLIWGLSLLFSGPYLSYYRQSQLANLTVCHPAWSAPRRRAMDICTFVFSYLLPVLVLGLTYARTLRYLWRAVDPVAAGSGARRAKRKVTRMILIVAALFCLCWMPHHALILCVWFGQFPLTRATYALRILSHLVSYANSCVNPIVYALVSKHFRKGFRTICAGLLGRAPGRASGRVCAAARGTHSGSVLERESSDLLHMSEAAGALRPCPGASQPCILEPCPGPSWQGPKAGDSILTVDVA
GALR2 ag: GALR2 receptor agonists, primary screen, cell-based. activation, % (no concentration beside the values). GALR2-expressing cells, agonist activation read-out. 140,000 tested, 0.48% active; in the data active = activation above about 5%, passing the limit was not always enough;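 note: 0% = vehicle buffer wells and 100% = reference agonist at full effect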
* = called active by the depositor; / = no result shown; [ ] = remark or other dose.

SMILES | Phagocyt inh | S1P2 antag | S1P2 agonist | GALR2 antag | GALR2 ag
CCCCC(=O)Nc1ccc(C(=O)NN2C(=O)c3ccccc3C2=O)cc1 | 5.1 | -0.5 | 1.5 | 7.1 | -0.4
Cc1ccc(N(C(=O)Cc2cccs2)C(C(=O)NC2CCCCC2)c2ccccn2)cc1C (configuration not stated) | -6.8 | / | / | 8.8 | -0.8
N=c1c2c(-c3ccccc3)c(-c3ccccc3)n(Cc3ccccc3)c2ncn1CCCn1ccnc1 | / | 15.6 | -2.6 | 5.7 | 3.0
CN(c1ccccc1)S(=O)(=O)c1ccc(C(=O)OCC(=O)N2CCOCC2)cc1 | -0.8 | 21.2 | -5.4 | 5.3 | 0.1
O=C(CN1C(=O)CCC1=O)Nc1nc(-c2ccc(Oc3ccccc3)cc2)cs1 | -4.0 | / | / | -2.9 | 0.0
Cc1nn(-c2ccccn2)c2c1C(c1c(F)cccc1Cl)C1=C(N2)c2ccccc2C1=O (configuration not stated) | 1.8 | / | / | -6.4 | 1.1
Cc1cc(C)n(CCc2nc3c4ccccc4n(CC#N)c(=O)n3n2)n1 | -0.3 | -24.2 | 29.4* | -12.6 | -0.1
CCOC(=O)c1cc2c(=O)n3ccccc3nc2n(CCCOC)c1=NC(C)=O | / | -55.8 | 35.2* | -14.5 | 12.9*
Cc1ccccc1C(=O)O/N=C/c1c(N2CCOCC2)n(C)c2ccccc12 | 22.9*[artifact] | 12.8 | -3.6 | -0.6 | 0.9
COCCNC(=O)CN1CCN(C(c2ccccc2)c2ccccc2)CC1 | -0.5 | 9.4 | 54.7* | 4.5 | -3.4
CC(C)(C)c1ccc(C(=O)OCCNC(=O)c2c(Cl)nc3ccccn23)cc1 | -0.9 | -7.9 | -5.4 | 6.9 | -3.3
CCc1ccc2[nH]c(=O)c(CN(Cc3ccc4c(c3)OCO4)Cc3nnnn3C3CCCC3)cc2c1 | 5.0 | 0.7 | 24.2* | 0.6 | -1.8
CCc1cc(=O)oc2cc(OCC(=O)O)c(Cl)cc12 | 1.7 | -6.8 | 20.9* | -5.5 | -1.3
O=C1/C(=C/c2cccnc2)CCC/C1=C\c1cccnc1 | -3.2 | / | / | 22.6 | -1.2
CCOC(=O)c1c(C)n(C)c2cc(-c3cccc(C(F)(F)F)c3)c(O)cc12 | -1.5 | / | / | 6.0 | -0.4
Cc1cc(C(F)F)n2nc(C(=O)Nc3sc4c(c3C#N)CCC4)nc2n1 | / | / | / | -11.8 | 0.3
CC1CCN(c2ccc(NC(=S)NC(=O)c3ccc(-c4cccc([N+](=O)[O-])c4)o3)cc2)CC1 | -1.4 | -16.0 | -3.6 | 6.2 | -2.4
CC(=O)c1cccc(NS(=O)(=O)c2ccc(N/C=C\C(=O)c3ccc(C)cc3)cc2)c1 | 2.3 | 67.2* | -9.1 | 10.4 | 1.2
Cc1ccc(S(=O)(=O)N2CC3(C)CN(S(=O)(=O)c4ccc(C)cc4)CC(C)(C2)C3=O)cc1 | / | 25.6 | -5.8 | 0.3 | -2.5
Cc1ccc(NC(=O)CN(c2ccccc2)S(=O)(=O)N(C)C)cc1 | -5.2 | / | / | 1.0 | -0.2
COc1cc(CCN2C(=O)N[C@@H](CCc3ccccc3)C(C(C)=O)=C2C)cc(OC)c1OC | / | / | / | 11.9 | -2.0
CC1(C)CC(=O)C(C=Nc2ccc3[nH]ncc3c2)=C(O)C1 | 0.3 | 23.5 | -4.8 | 7.4 | -1.8
Cc1cc(C)cc(NC(=S)NCCN2CCOCC2)c1 | / | 11.5 | -1.6 | 3.4 | -1.1
CCc1cc2c(CN3CCN(CC)CC3)cc(=O)oc2cc1O | 0.7 | 12.9 | 3.9 | 2.5 | 4.9*
Cc1ccc(NC(=O)Cc2ncc(C(F)(F)F)cc2Cl)cc1Cl | -4.4 | -13.3 | -3.6 | -16.3 | -2.8
SMILES | Phagocyt inh | S1P2 antag | S1P2 agonist | GALR2 antag | GALR2 ag
Cc1ccc(S(=O)(=O)N2CCN=C2c2ccccc2)cc1C | / | -9.8 | -2.8 | -8.4 | -1.8
N#C/C(=C\c1ccc(OC(=O)c2cccs2)cc1)c1nc2ccccc2[nH]1 | 15.4 | / | / | -7.7 | -1.5
Cc1ccc(Cn2ncc(Cl)c(Cl)c2=O)cc1 | / | / | / | 22.3 | 0.0
COc1ccc(Cn2c(-c3ccc(C)cc3)nc3c(c(=O)c4ccccc4n3C)c2=O)cc1 | 2.1 | / | / | -8.2 | 5.1*
CCOc1ccc2cc(/C=C/C(=O)c3ccco3)c(Cl)nc2c1 | 0.5 | 30.5 | -9.2 | 32.0* | 0.5
CCOc1ccc2nc(N3CCC(C(=O)N4CCN(C(=O)c5ccco5)CC4)CC3)sc2c1 | -0.6 | / | / | 1.6 | -1.0
CN(c1ccc(C(=O)Nc2ccccc2C(F)(F)F)cc1)S(C)(=O)=O | 54.0* | 12.0 | 2.5 | 3.5 | 2.1
CN(C)CCCCNCCCNC(=O)/C=N\O | 53.5*[artifact] | 18.6 | -0.4 | -10.9 | -0.6
Cc1ccc(N=c2oc3cc(O)ccc3cc2C(N)=O)cc1 | 1.2 | -1.7 | 17.2* | -16.0 | 42.5*
NC(=O)C1CCN(C(=O)Nc2ccccc2)CC1 | / | -22.7 | -1.1 | 0.1 | -1.9
Cc1ccc2cc(CN(Cc3ccc(F)cc3)Cc3nnnn3C3CCCC3)c(=O)[nH]c2c1 | -3.5 | 19.9 | -9.4 | -9.3 | -0.5
Cc1noc2ncnc(Sc3c(Cl)cccc3Cl)c12 | 0.0 | 47.9* | -5.8 | 20.2 | -2.5
CCOc1cccc(Nc2cc3n(c(=O)n2)CCc2cc(OC)c(OC)cc2-3)c1 | 2.3 | -48.2 | 29.0* | 10.0 | -0.2
Cn1c(=O)c(C(=O)CN2CCOCC2)c(N)n(Cc2ccccc2)c1=O | / | 10.0 | -2.3 | 0.5 | -1.8
COc1coc(C(O)CN)cc1=O (configuration not stated) | -2.9 | / | / | 3.4 | -2.7
CCOC(=O)c1cc(CC)sc1NC(=O)c1ccc(N2C(=O)CCC2=O)cc1 | 1.9 | -16.9 | -4.5 | 5.2 | -2.6
COc1ccc(/C=C/C(=O)c2cc(F)ccc2OC(=O)c2ccc(OC)c(OC)c2)cc1OC | -1.8 | / | / | 18.9 | -1.3
Cc1ccc(NC(=O)Cc2nn(C)c(=O)c3ccccc23)cc1F | -1.9 | 66.8* | -3.2 | 21.3 | -0.5
CCCCNc1cc(C)nc(NCc2ccccc2)n1 | 0.7 | 56.8* | -4.2 | 24.4 | -0.9
CC(=O)Oc1ccc(N2C(=O)C3C4C=CC(CO)(O4)C3C2=O)cc1 (configuration not stated) | -0.1 | -3.8 | 0.5 | 17.1 | -0.7
CCCCCCOC(=O)C(C#N)c1nc2ccccc2nc1N1CCOCC1 (configuration not stated) | 1.0 | 65.9* | -0.5 | -1.8 | -0.8
Cc1nnc(-n2ncc(C#N)c2N)c2nn(-c3ccccc3F)c(C)c12 | / | -26.4 | 0.2 | 2.5 | -1.3
CCCCCCCCCn1c2c(c(=N)c3c1CCC3)CCC2 | / | 78.8* | -4.3 | 21.6 | -0.6
O=c1c(-c2nc3ccccc3s2)cccn1Cc1ccc(Cl)c(Cl)c1 | -0.2 | -116.8 | 109.0* | -12.7 | 11.5*
Cc1ccccc1NC(=O)c1c(O)c2cccc3c2n(c1=O)CCC3 | -0.1 | / | / | / | /
CCOC(=O)c1[nH]c2ccc(F)cc2c1NC(=O)C1=COCCO1 | -1.3 | 7.9 | -1.0 | 8.5 | -0.3
CCCCn1c(NC(=O)c2ccccc2Cl)c(C#N)c2nc3ccccc3nc21 | 7.0 | -6.8 | 14.2 | -0.9 | 7.3*
C/C(=N\NC(=O)CC1N=C(Cc2ccccc2)NNC1=O)c1ccc(Cl)cc1Cl (configuration not stated) | / | 26.7 | -1.8 | 1.6 | 0.1
COc1cc2c(cc1OC)C(COc1ccc3c(C)cc(=O)oc3c1)N(C(=O)c1ccco1)CC2 (configuration not stated) | / | -8.1 | 21.2* | 1.5 | -1.0
